# Where “and” joins values, the source holds several entries; their conditions need not be identical. Identical values can stand only once. Inconclusive results are not listed. Where a call stands in place of a potency, no number is given. Where a structure was tested more than once in an assay, its records may differ in their call. Calls of active or inactive are those of the source. Unless noted, the call rests on the fitted dose curve; in most records, active means well fitted curve in the direction sought with a large enough effect in the repeat runs; inconclusive means weak or mixed curves; inactive means no such curve, though single readings can be large; an effect the other way counts as inactive or inconclusive.
# Tests used:
# [1] = qHTS assay to identify small molecule antagonists of the thyroid receptor (TR) signaling pathway - cell viability counter screen (AID 743064); further: nearly all actives have a fitted effect of over 50% in size; further: potency means the concentration at half of the fitted maximal effect
# Method in brief: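 Compounds were tested on GH3.TRE-Luc cells in the presence of T3 at 1 nM final. Following 23.5 h at 37 °C, cell viability was quantified by CellTiter-Fluor.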
# [2] = qHTS assay to identify small molecule antagonists of the estrogen receptor alpha (ER-alpha) signaling pathway - cell viability counter screen (AID 743074; calls by dose curve;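 further: HEK293 cells carrying ER-alpha-UAS-bla reporter stimulated with 17beta-estradiol; nearly all actives have a fitted effect of over 45% in size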; further: potency means the concentration at half of the fitted maximal effect)
# [3] = qHTS assay to identify small molecule antagonists of the estrogen receptor alpha (ER-alpha) signaling pathway using the BG1 cell line - cell viability counter screen (AID 743081);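 further: compound given together with 17beta-estradiol as the ER stimulus; nearly all actives have a fitted effect of over 45% in size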; further: potency means the concentration at half of the fitted maximal effect
# Aromatase (Homo sapiens) = Aromatase (Homo sapiens) (UniProt P11511); test: qHTS assay to identify aromatase inhibitors (AID 743083); further: nearly all actives have a fitted effect of over 55% in size; further: potency means the concentration at half of the fitted maximal effect
# [4] = tested on: thyroid hormone receptor (rat, GH3 cells); test: qHTS assay to identify small molecule agonists of the thyroid receptor (TR) signaling pathway (AID 743066; calls by dose curve)
# [5] = molecular target: Estrogen receptor (Homo sapiens) (UniProt P03372); test: qHTS assay to identify small molecule antagonists of the estrogen receptor alpha (ER-alpha) signaling pathway (AID 743069; active means well fitted curve in the direction sought with a large enough effect in the signal ratio in the repeat runs, not every such curve was filed as active; the % refers to the signal ratio)
# Method in brief: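 Reporter cells (ER-alpha-bla, HEK293 background) are conditioned overnight in stripped-serum medium (2% charcoal-stripped FBS). Compound and 17beta-estradiol exposure runs 18 hr at 37C, 5% CO2.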
# [6] = molecular target: Estrogen receptor (Homo sapiens) (UniProt P03372); test: qHTS assay to identify small molecule agonists of the estrogen receptor alpha (ER-alpha) signaling pathway (AID 743075; calls by dose curve;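 further: HEK293 GripTite cells with ER-alpha and UAS-driven beta-lactamase reporter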)
# [7] = molecular target: Estrogen receptor (Homo sapiens) (UniProt P03372); test: qHTS assay to identify small molecule agonists of the estrogen receptor alpha (ER-alpha) signaling pathway using the BG1 cell line (AID 743079); further: nearly all actives have a fitted effect of over 20% in size; further: potency means the concentration at half of the fitted maximal effect
# [8] = qHTS assay to identify small molecule antagonists of the estrogen receptor alpha (ER-alpha) signaling pathway using the BG1 cell line (AID 743080; calls by dose curve;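 further: BG1 cells stimulated with 17beta-estradiol alongside compound; nearly all actives have a fitted effect of over 25% in size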); details: BG1Luc4E2 ERE-luciferase antagonist mode, luminescence; activity change, negative = inhibition: at 70.3 µM (top of the series) unless noted
# Method in brief: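 Quantitative HTS on the Tox21 10K library: BG1 cells with endogenous ER-alpha and ERE-luciferase reporter, 17beta-estradiol stimulation, 21.5 h compound exposure, luminescence endpoint with parallel fluorescence cytotoxicity counter-read.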
# [9] = qHTS assay to identify small molecule antagonists of the thyroid receptor (TR) signaling pathway (AID 743065); further: nearly all actives have a fitted effect of over 55% in size; further: potency means the concentration at half of the fitted maximal effect
# Method in brief: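 GH3.TRE-Luc rat pituitary cells (two TREs driving luciferase) were dosed with compound, then stimulated with 1 nM T3 (final) for 23.5 h at 37 C. ONE-Glo luminescence was the read-out, with CellTiter-Fluor fluorescence as the cytotoxicity counter-screen.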
# Estrogen receptor (Homo sapiens), sequence (P03372 whole entry, looked up): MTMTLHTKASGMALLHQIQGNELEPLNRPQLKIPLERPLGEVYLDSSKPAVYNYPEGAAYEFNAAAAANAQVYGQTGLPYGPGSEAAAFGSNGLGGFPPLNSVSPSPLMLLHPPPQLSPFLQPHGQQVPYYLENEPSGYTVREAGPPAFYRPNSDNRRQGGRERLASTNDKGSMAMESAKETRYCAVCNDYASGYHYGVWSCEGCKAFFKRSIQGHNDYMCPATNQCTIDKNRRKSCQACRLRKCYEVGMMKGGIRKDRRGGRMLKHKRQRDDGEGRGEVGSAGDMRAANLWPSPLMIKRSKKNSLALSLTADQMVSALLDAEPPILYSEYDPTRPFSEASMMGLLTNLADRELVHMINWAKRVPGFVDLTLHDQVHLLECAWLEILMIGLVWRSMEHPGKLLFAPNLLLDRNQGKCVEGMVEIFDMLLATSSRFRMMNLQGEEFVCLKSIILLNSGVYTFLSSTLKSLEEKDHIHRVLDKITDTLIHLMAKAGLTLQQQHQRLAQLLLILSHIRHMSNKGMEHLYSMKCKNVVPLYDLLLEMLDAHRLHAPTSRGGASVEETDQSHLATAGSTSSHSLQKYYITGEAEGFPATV
# Aromatase (Homo sapiens), sequence (P11511 whole entry, looked up): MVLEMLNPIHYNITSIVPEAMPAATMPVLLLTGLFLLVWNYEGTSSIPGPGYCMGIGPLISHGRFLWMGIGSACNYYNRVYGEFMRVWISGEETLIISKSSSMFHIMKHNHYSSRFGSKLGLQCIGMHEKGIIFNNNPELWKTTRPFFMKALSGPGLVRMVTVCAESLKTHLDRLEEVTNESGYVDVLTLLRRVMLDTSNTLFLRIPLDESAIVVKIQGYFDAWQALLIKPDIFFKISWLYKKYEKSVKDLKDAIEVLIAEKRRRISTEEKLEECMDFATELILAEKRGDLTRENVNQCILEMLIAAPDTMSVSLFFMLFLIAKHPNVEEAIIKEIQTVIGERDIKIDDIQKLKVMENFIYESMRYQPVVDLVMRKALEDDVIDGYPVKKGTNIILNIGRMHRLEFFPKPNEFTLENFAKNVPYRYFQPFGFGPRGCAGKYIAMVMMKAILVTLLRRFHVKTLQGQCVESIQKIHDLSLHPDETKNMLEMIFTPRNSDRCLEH
smiles,measurement,setting,value
CCCC[n+]1ccccc1C,Potency,[1],inactive
same,Potency,[2],inactive
same,Potency,[3],inactive
same,Potency,Aromatase (Homo sapiens),inactive
CCC[N+]1(C)CCCC1,Potency,[1],inactive
same,Potency,[2],inactive
same,Potency,[3],inactive
C[N+](C)(C)Cc1ccccc1,Potency,[1],inactive
same,Potency,[4],inactive
same,Potency,[5],inactive
same,Potency,[2],inactive
same,Potency,[6],inactive
same,Potency,[7],inactive
same,Potency,[8],inactive
same,Potency,[3],inactive
same,Potency,Aromatase (Homo sapiens),inactive
O=C(O)c1ccccc1O,Potency,[1],inactive
same,Potency,[4],inactive
same,Potency,[2],inactive
same,Potency,[3],inactive
O=[N+]([O-])O,Potency,[1],inactive
same,Potency,[2],inactive
same,Potency,[3],inactive
same,Potency,Aromatase (Homo sapiens),inactive
N#CS,Potency,[1],inactive
same,Potency,[9],inactive
same,Potency,[4],inactive
same,Potency,[2],inactive
same,Potency,[3],inactive
same,Potency,Aromatase (Homo sapiens),inactive
CCn1cc[n+](C)c1C,Potency,[1],inactive
same,Potency,[2],inactive
same,Potency,[3],inactive
same,Potency,Aromatase (Homo sapiens),inactive
CC[n+]1ccccc1,Potency,[1],inactive and 34.1 µM (active)
same,Potency,[4],inactive
same,Potency,[2],inactive
same,Potency,[8],inactive
same,Potency,[3],inactive and 30.4 µM (active)
same,Potency,Aromatase (Homo sapiens),inactive and 54 µM (active)
Nc1ccccc1,Potency,[1],inactive
same,Potency,[4],inactive
same,Potency,[2],inactive and 24.5 µM (active)
same,Potency,[3],inactive
same,Potency,Aromatase (Homo sapiens),inactive
O=c1[nH]c(=O)n(Cl)c(=O)n1Cl,Potency,[1],inactive
same,Potency,[4],inactive
same,Potency,[2],inactive
same,Potency,[3],inactive
same,Potency,Aromatase (Homo sapiens),inactive
CCCCCCCCCCCCCCCCn1cc[n+](C)c1,Potency,[4],inactive
same,Potency,[3],inactive and 49 µM (active) and 27.4 µM (active)
CN(C)[C@@H]1C(=O)C(C(N)=O)=C(O)[C@@]2(O)C(=O)C3=C(O)c4c(O)cccc4[C@@](C)(O)[C@H]3[C@H](O)[C@@H]12,Potency,[1],inactive
same,Potency,[4],inactive
same,Potency,[2],inactive
same,Potency,[3],inactive
same,Potency,Aromatase (Homo sapiens),inactive
C=CCOC(Cn1ccnc1)c1ccc(Cl)cc1Cl (configuration not stated),Potency,[1],54.6 µM (active)
same,Potency,[9],23.7 µM (active) and 61.3 µM (active) and 30.6 µM (active)
same,Potency,[4],inactive
same,Potency,[2],inactive
same,Potency,[3],inactive
same,Potency,Aromatase (Homo sapiens),944 nM (active) and 387 nM (active) and 433 nM (active)
CC[N+](CC)(CC)CC,Potency,[1],inactive
same,Potency,[9],inactive
same,Potency,[4],inactive
same,Potency,[2],inactive
same,Potency,[3],inactive
same,Potency,Aromatase (Homo sapiens),inactive
O=C(O)COc1ccc(Cl)cc1Cl,Potency,[1],inactive
same,Potency,[2],inactive
same,Potency,[3],inactive
O=c1nc(O)n(Cl)c(=O)n1Cl,Potency,[1],inactive
same,Potency,[4],inactive
same,Potency,[2],inactive
same,Potency,[3],inactive
same,Potency,Aromatase (Homo sapiens),inactive
O=S(=O)(O)O,Potency,[1],inactive
same,Potency,[2],inactive
same,Potency,[3],inactive
same,Potency,Aromatase (Homo sapiens),inactive
CCCC[N+]1(C)CCCCC1,Potency,[1],inactive
same,Potency,[9],inactive
same,Potency,[4],inactive
same,Potency,[2],inactive
same,Potency,[3],inactive
same,Potency,Aromatase (Homo sapiens),inactive
CCCC[n+]1ccc(C)cc1,Potency,[1],inactive and 30.5 µM (active)
same,Potency,[4],inactive
same,Potency,[2],inactive and 48.7 µM (active)
same,Potency,[3],inactive
same,Potency,Aromatase (Homo sapiens),inactive and 19.4 µM (active)
COP(=O)(OC)C(O)C(Cl)(Cl)Cl (configuration not stated),Potency,[1],inactive
same,Potency,[9],inactive
same,Potency,[4],inactive
same,Potency,[2],inactive
same,Potency,[3],inactive
same,Potency,Aromatase (Homo sapiens),inactive
CNC,Potency,[1],inactive
same,Potency,[2],inactive
same,Potency,[8],inactive
same,Potency,[3],inactive
same,Potency,Aromatase (Homo sapiens),inactive
Oc1cccc2cccnc12,Potency,[4],inactive
same,Potency,[2],inactive
same,Potency,[3],inactive
CCCCCCCCCCCC(=O)O,Potency,[1],inactive
same,Potency,[4],inactive
same,Potency,[2],inactive
same,Potency,[3],inactive
O=P1(N(CCCl)CCCl)NCCCO1 (configuration not stated),Potency,[1],inactive
same,Potency,[4],inactive
same,Potency,[5],inactive
same,Potency,[2],inactive
same,Potency,[6],inactive
same,Potency,[7],inactive and 27.3 µM (active)
same,Potency,[8],inactive
same,Potency,[3],inactive
same,Potency,Aromatase (Homo sapiens),inactive
CC[N+]1(C)CCCC1,Potency,[1],inactive
same,Potency,[9],inactive
same,Potency,[4],inactive
same,Potency,[2],inactive
same,Potency,[3],inactive
same,Potency,Aromatase (Homo sapiens),inactive
CCCCCCn1cc[n+](C)c1,Potency,[1],inactive
same,Potency,[9],inactive
same,Potency,[4],inactive
same,Potency,[3],inactive
same,Potency,Aromatase (Homo sapiens),inactive
COCC(=O)N(c1c(C)cccc1C)C(C)C(=O)OC (configuration not stated),Potency,[1],inactive
same,Potency,[5],inactive
same,Potency,[2],inactive
same,Potency,[6],inactive
same,Potency,[7],inactive
same,Potency,[8],inactive
same,Potency,[3],inactive
same,Potency,Aromatase (Homo sapiens),inactive
CCCCCCCCCCCCOS(=O)(=O)O,Potency,[1],inactive
same,Potency,[4],inactive
same,Potency,[2],inactive
same,Potency,[3],inactive
CCCCCCCCCCn1cc[n+](C)c1,"activity change, negative = inhibition",[8],-3.71% [at 95 µM] (active)
CCCCCCCCn1cc[n+](C)c1,Potency,[1],54.4 µM (active)
same,Potency,[9],27.3 µM (active) and 54.9 µM (active)
same,Potency,[4],inactive
same,Potency,[3],inactive
same,Potency,Aromatase (Homo sapiens),34.3 µM (active) and 27.5 µM (active) and 55 µM (active)
Oc1ccccc1-c1ccccc1,Potency,[1],inactive
same,Potency,[4],inactive
same,Potency,[5],inactive
same,Potency,[2],inactive
same,Potency,[6],inactive
same,Potency,[7],inactive
same,Potency,[8],inactive
same,Potency,[3],inactive
same,Potency,Aromatase (Homo sapiens),inactive
CC(=O)O,Potency,[1],inactive
same,Potency,[4],inactive
same,Potency,[2],inactive
same,Potency,[3],inactive
same,Potency,Aromatase (Homo sapiens),inactive
CCCn1cc[n+](C)c1,Potency,[1],inactive
same,Potency,[2],inactive
same,Potency,[8],inactive
same,Potency,[3],inactive
same,Potency,Aromatase (Homo sapiens),inactive
